Records with an inconclusive call do not appear. Active and inactive are the calls of the source. Calls come from the whole dose curve; as a rule, active = well fitted cell-killing curve with a large enough effect in the repeat runs; inconclusive = weak or mixed curves, or effect the other way; inactive = no such curve, though single readings can be large or run the other way. Residues, ends and D or L forms follow the SMILES beside them.
Assay: qHTS assay to identify small molecule agonists of the farnesoid-X-receptor (FXR) signaling pathway - cell viability counter screen (AID 743218); note: nearly all actives have a fitted effect of over 45% in size
Conditions: FXR-bla HEK293T viability, CellTiter-Glo luminescence, 16 h; series mostly up to 62.6 µM; viability change, negative = cytotoxic: at the top concentration
Description: U.S. Tox21 Program National Center for Advancing Translational Sciences [NCATS] NIH Chemical Genomics Center [NCGC] U.S. Environmental Protection Agency [EPA] National Institutes of Environmental Health Sciences [NIEHS] National Toxicology Program [NTP] U.S. Food and Drug Administration [FDA] Tox21 Assay Overview: The farnesoid-X-receptor (FXR), a nuclear hormone receptor, is highly expressed in liver, intestine, kidney and adrenal cortex. Natural ligands of FXR are the bile acids (Cholic acid, Chenodeoxy cholic acid etc). FXR is an important regulator of diverse metabolic pathways, including the bile acid homeostasis, lipid and glucose metabolisms. FXR regulates the expression of target genes by binding either as a monomer or as a heterodimer with the retinoid X receptor (RXR). Numerous studies have reported that FXR exerts protective function during cholestasis, diabetes, liver regeneration, and cancer. To identify compounds that activate FXR signaling, GeneBLAzer FXR-UAS-bla HEK 293T cell line (Invitrogen, Carlsbad, CA) containing a beta-lactamase reporter gene under the control of a UAS response element was used to screen the Tox21 10K compound library. The cytotoxicity of the Tox21 compound library against the FXR-bla cell line was tested in parallel by measuring the cell viability using CellTiter-Glo assay in the same wells.
Tox21 Assay Protocol Summary: FXR-bla cells were dispensed at 5000 cells/5uL/well in 1536-well black wall/clear bottom plates using a Multidrop Combi (Thermo Fisher Scientific, Waltham, MA) dispenser. After the assay plates were incubated at 37 C and 5% CO2 for 5 h, 23 nL of compounds dissolved in DMSO, positive controls or DMSO only was transferred to the assay plate by a Pintool station (Kalypsys, San Diego, CA). The assay plates were incubated at 37C for 16 h. After 1 uL of LiveBLAzerTM B/G FRET substrate was added using a Bioraptr Flying Reagent Dispenser (FRD) workstation (Beckman Coulter, Indianapolis, IN), the plates were incubated at room temperature for 2 h, and fluorescence intensity was measured by an Envision plate reader (PerkinElmer, Shelton, CT). For cell viability readout that measures cytotoxicity, 4uL/well of CellTiter-Glo reagent was added into the assay plates using a Bioraptr FRD. After 30 min incubation at room temperature, the luminescence intensity in the plates was measured using a ViewLux plate reader (PerkinElmer).
% is set by controls: 0 for no effect and ±100 for the full control effect.

| SMILES | outcome | viability change, negative = cytotoxic |
| --- | --- | --- |
| CC(C)(Oc1ccc(C2CC2(Cl)Cl)cc1)C(=O)O (stereo not given) | inactive |  |
| CCC1(c2ccccc2)C(=O)NCNC1=O | inactive |  |
| CCCNC(=O)NS(=O)(=O)c1ccc(Cl)cc1 | inactive |  |
| CCCCCCCCCCCCCCCC(=O)O | inactive |  |
| NC(=O)NC1NC(=O)NC1=O (stereo not given) | inactive |  |
| O=C(O)CCCCCCCC(=O)O | inactive |  |
| CCCCC(CC)COC(=O)/C=C/c1ccc(OC)cc1 (stereo not given) | inactive |  |
| O=S(=O)(O)NC1CCCCC1 | inactive |  |
| Cc1ccc(S(=O)(=O)NC(=O)NN2CCCCCC2)cc1 | inactive |  |
| Cc1ccc(C)c(OCCCC(C)(C)C(=O)O)c1 | inactive |  |
| COc1ccc2[nH]cc(CCNC(C)=O)c2c1 | inactive |  |
| CCOc1ccc(NC(=O)CC(C)O)cc1 (stereo not given) | inactive |  |
| CC(=O)NS(=O)(=O)c1ccc(N)cc1 | inactive |  |
| Nc1ccc(O)c(C(=O)O)c1 | inactive |  |
| OCCc1ccccc1 | inactive |  |
| Cn1cc[nH]c1=S | inactive |  |
| CC(O)CN(CCN(CC(C)O)CC(C)O)CC(C)O (stereo not given) | inactive |  |
| O=NO | inactive |  |
| Cc1ccccc1C(OCCN(C)C)c1ccccc1 (stereo not given) |  | -18.6% (inactive) |
| Cc1cc(=O)[nH]c(=S)[nH]1 | inactive |  |

| SMILES | outcome | viability change, negative = cytotoxic |
| --- | --- | --- |
| Cc1ccc(O)cc1 | inactive |  |
| O=C(O)c1[nH]n(-c2ccc(S(=O)(=O)O)cc2)c(=O)c1N=Nc1ccc(S(=O)(=O)O)cc1 | inactive |  |
| O=C1NC(=O)c2ccccc21 | inactive |  |
| CC(O)CO (stereo not given) | inactive |  |
| O=c1ccc2ccccc2o1 | inactive |  |
| CCCCC1C(=O)N(c2ccccc2)N(c2ccccc2)C1=O | inactive |  |
| Cn1c(=O)c2[nH]cnc2n(C)c1=O | inactive |  |
| O=C1CN(/N=C/c2ccc([N+](=O)[O-])o2)C(=O)N1 | inactive |  |
| O=C(O)/C=C\C(=O)O | inactive |  |
| O=C(c1ccccc1)c1ccccc1 | inactive |  |
| Cc1cn([C@H]2C[C@H](N=[N+]=[N-])[C@@H](CO)O2)c(=O)[nH]c1=O | inactive |  |
| O=C(O)CS | inactive |  |
| Cc1cc(=O)n(-c2ccccc2)n1C | inactive |  |
| CNC[C@H](O)c1cccc(O)c1 | inactive |  |
| CC1(C)[C@@H]2CC[C@@]1(C)C(=O)C2 | inactive |  |
| COC(=O)[C@H](Cc1ccccc1)NC(=O)[C@@H](N)CC(=O)O (H-Asp-Phe-OMe) | inactive |  |
| O=C(O)CCCCC(=O)O | inactive |  |
| O=C(O)C(=O)O | inactive |  |
| CCCC(CCC)C(=O)O | inactive |  |
| NC(N)=NC(=O)c1nc(Cl)c(N)nc1N | inactive |  |
